FadD28 binding: blocks FadD28 binding to the bisubstrate probe; fluorescence polarization; inhibition, % at 12.5 µM; hit rate 0.22% among 360,000; AID 588549; in the data active means inhibition above about 8.5%, passing the limit was not always enough
GDH-TPI inh: inhibits GDH-TPI coupling enzymes, artifact for Mtb FBA screen; hit rate 1.2% among 360,000; inhibition, % at 4.8 µM; GDH-TPI coupled enzyme counterscreen, NADH absorbance; AID 588335; in the data active means inhibition above about 30%
Mtb FBA inh: Mtb fructose-bisphosphate aldolase inhibition. AID 588726. purified M. tuberculosis FBA, fluorescence read-out. hit rate 2.3% among 360,000. inhibition, % at 1 µM; in the data active means inhibition above about 27%
Target sequence (P9WQA3 whole entry, looked up): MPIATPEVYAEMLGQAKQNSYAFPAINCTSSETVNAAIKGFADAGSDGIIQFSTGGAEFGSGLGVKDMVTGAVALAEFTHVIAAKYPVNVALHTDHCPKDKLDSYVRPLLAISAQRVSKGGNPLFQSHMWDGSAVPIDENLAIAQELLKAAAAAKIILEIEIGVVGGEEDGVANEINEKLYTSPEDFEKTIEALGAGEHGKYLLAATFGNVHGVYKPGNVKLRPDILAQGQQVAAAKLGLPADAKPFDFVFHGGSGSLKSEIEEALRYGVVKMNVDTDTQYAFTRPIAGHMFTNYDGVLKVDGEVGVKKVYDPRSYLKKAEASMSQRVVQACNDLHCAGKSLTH
Mtb hypoxia inh: Mtb hypoxia fluorescent reporter inhibition | fluorescence inhibition, % (concentration not given with the values) | hit rate 0.1% among 300,000 | AID 1159583 | M. tuberculosis hypoxia-regulated fluorescent reporter, fluorescence; in the data active means fluorescence inhibition mostly above about 23%, no sharp cut-off; inactive means mostly below about 17%
BioA inh: blocks M. tuberculosis BioA enzyme activity; purified M. tuberculosis BioA enzyme, plate reader; inhibition, % at 9.99 µM; hit rate 0.096% among 360,000; AID 602481; in the data active means inhibition above about 40%
A number is an active result. An excerpt weighted towards active compounds, which were near 2.9% of everything screened.

`COc1cccc(-c2ccc3c(c2)[C@@H]2[C@@H](CCN2C(=O)c2cccc(F)c2)[C@@H](CO)N3)c1` gave BioA inh inactive.
Screening C[C@@H]1CCCCO[C@@H](CN(C)C(=O)c2ccncc2)[C@@H](C)CN([C@@H](C)CO)C(=O)c2cc(NC(=O)C3CCCCC3)ccc2O1 returned BioA inh inactive.
For CCOc1ccc(C(=O)NCc2ccccn2)cc1 the results were FadD28 binding inactive, GDH-TPI inh inactive, Mtb FBA inh inactive, Mtb hypoxia inh inactive and BioA inh inactive.
For COc1ccccc1-n1c(N)c(C(=O)NCC2CCCO2)c2nc3ccccc3nc21 (stereo not given) the results were FadD28 binding inactive, GDH-TPI inh inactive, Mtb FBA inh 113, Mtb hypoxia inh inactive and BioA inh inactive.
Screening CCNC(=O)COC(=O)C=Cc1cccc([N+](=O)[O-])c1 returned Mtb hypoxia inh inactive.
C[C@H](CO)N1C[C@H](C)[C@@H](CN(C)Cc2ccc(F)cc2)Oc2ncc(-c3ccc(F)cc3)cc2C1=O was read as BioA inh inactive.
Screening O=C(O)c1ccc(O)cc1O returned FadD28 binding inactive, GDH-TPI inh inactive, Mtb FBA inh inactive, Mtb hypoxia inh inactive and BioA inh inactive.
Screening COc1cc(/C=N/N(C)c2ccccc2)cc(Cl)c1O returned FadD28 binding inactive, GDH-TPI inh 40, Mtb FBA inh inactive and BioA inh inactive.
`Nc1c(C(=O)NCc2ccco2)c2nc3ccccc3nc2n1CCc1ccccc1F` gave FadD28 binding inactive, GDH-TPI inh inactive, Mtb FBA inh 70, Mtb hypoxia inh inactive and BioA inh inactive.
Screening COc1ccc(/C(C)=N/N2C(=O)c3ccccc3NC2c2ccc(O)c(OC)c2)cc1 (stereo not given) returned FadD28 binding inactive, GDH-TPI inh 35, Mtb FBA inh inactive and BioA inh inactive.
For O=S(=O)(Cc1ccccc1)NCC[C@H]1CC[C@@H](NS(=O)(=O)c2ccc(F)cc2)[C@@H](CO)O1 the results were BioA inh inactive.
`COC(=O)C1=C(c2cccc(C#N)c2)CC2CCC1N2C(=O)NCCOc1ccccc1` (stereo not given) gave Mtb hypoxia inh inactive.
Screening COCC(C)OC(=O)c1c(N)n(Cc2ccco2)c2nc3ccccc3nc12 (stereo not given) returned FadD28 binding inactive, GDH-TPI inh inactive, Mtb FBA inh 130.1 and BioA inh inactive.
O=c1[nH]c2cc3c(cc2cc1C(c1nnnn1C1CCCCC1)N1CCSCC1)OCCO3 (stereo not given) was read as FadD28 binding inactive, GDH-TPI inh inactive, Mtb FBA inh 28 and Mtb hypoxia inh inactive.
CCOC(=O)c1cc(-c2ccc(/C=C3/C(=O)NC(=O)C(C#N)=C3C)o2)ccc1Cl was read as FadD28 binding 15.2, GDH-TPI inh 34.6, Mtb FBA inh inactive, Mtb hypoxia inh inactive and BioA inh inactive.
CN(C)c1ccc(/C=N\NC(=O)c2ccc(Cn3cc(Cl)cn3)cc2)cc1 was read as FadD28 binding inactive, GDH-TPI inh 35.2 and Mtb FBA inh inactive.
O=C(c1cnccn1)N(c1ccccc1)C1(C(=O)NC2CCCC2)CCCCC1 was read as FadD28 binding inactive, GDH-TPI inh inactive, Mtb FBA inh inactive and BioA inh inactive.
Screening CCN1CCN(c2nc3ccccc3n3cnnc23)CC1 returned FadD28 binding inactive, GDH-TPI inh 32, Mtb FBA inh inactive and Mtb hypoxia inh inactive.
`C#CC1(O)CCC2C3CCC4=CC(=O)CCC4=C3C=CC21C` (stereo not given) gave FadD28 binding inactive, GDH-TPI inh 41.7, Mtb FBA inh inactive and BioA inh inactive.
For Cc1ccc(S(=O)(=O)/N=C2/NC(=O)/C(=C/c3ccc(Br)o3)S2)cc1 the results were FadD28 binding inactive, GDH-TPI inh inactive, Mtb FBA inh inactive and Mtb hypoxia inh inactive.
Screening CC(=NNc1cc(N2CCCCC2)nc(C)n1)c1ccc(Br)cc1 returned Mtb hypoxia inh inactive.
`Cc1ccc2nc(-c3ccc(NC(=O)C(C)Sc4nncs4)cc3)sc2c1` (stereo not given) gave FadD28 binding inactive, GDH-TPI inh 34, Mtb FBA inh inactive, Mtb hypoxia inh inactive and BioA inh inactive.
`Cc1cc(=O)oc2cc(O)cc(O)c12` gave FadD28 binding inactive, GDH-TPI inh inactive, Mtb FBA inh 196 and BioA inh inactive.
Cc1ccc(C(=O)N/C(=C\c2ccc(-c3cc(Cl)ccc3Cl)o2)C(=O)NCc2cccnc2)cc1 was read as FadD28 binding inactive, GDH-TPI inh 40, Mtb FBA inh inactive and Mtb hypoxia inh inactive.
For C/C(=N/NC(=O)c1sc(NS(=O)(=O)c2ccccc2)nc1C)c1sc(N)nc1C the results were FadD28 binding inactive, GDH-TPI inh 38.2, Mtb FBA inh inactive and BioA inh inactive.
Screening COc1ccc(-c2cc3c(=O)n(CC(=O)Nc4ccc(Cl)cc4)nc(C)n3n2)cc1 returned FadD28 binding inactive, GDH-TPI inh inactive, Mtb FBA inh inactive, Mtb hypoxia inh inactive and BioA inh inactive.

Screening results as filed in PubChem BioAssay.
